# Reference: PubChem BioAssay (NCATS)
# Inconclusive results are not listed. Where a call stands in place of a potency, no number is given. Activity calls are given as the source filed them. Calls follow the shape of the dose curve; as a rule, active = well fitted curve in the direction sought with a large enough effect; inconclusive = small, poorly fitted or top-dose-only effect, or another doubt; inactive = no such curve, though single readings can be large; an effect the other way counts as inactive or inconclusive.
# What was measured:
# [1] = target: Glutathione peroxidase 1 (Homo sapiens) (UniProt P07203); experiment: Primary qHTS Assay for Inhibitors of Recombinant Selenoprotein Glutathione Peroxidase 1 (GPX1) (AID 1845191); also: nearly all actives have a fitted effect of over 65% in size
# Chain of Glutathione peroxidase 1 (Homo sapiens) (P07203 whole entry, looked up): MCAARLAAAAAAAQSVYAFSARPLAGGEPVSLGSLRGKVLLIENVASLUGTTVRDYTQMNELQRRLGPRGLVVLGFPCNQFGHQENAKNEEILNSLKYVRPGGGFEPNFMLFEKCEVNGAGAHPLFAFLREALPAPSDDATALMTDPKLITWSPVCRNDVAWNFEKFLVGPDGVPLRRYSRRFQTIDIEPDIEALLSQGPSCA
# Outline: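 NADPH consumption tracked by fluorescence at 340/450 nm between t=0 and t=15 min, room temperature. Final mix: 10 nM GPX1, 100 nM glutathione reductase, 1 mM GSH, 0.5 mM NADPH, 0.5 mM cumene hydroperoxide, 0.01% BSA; 30 min compound–enzyme preincubation.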
# [2] = Quantitative High-Throughput drug screen in 47 multiple myeloma cell lines against the NCATS MIPE library collection: Delta47_JCRB cell viability assay (AID 1918925; also: nearly all actives have a fitted effect of over 45% in size; also: potency is read from the fitted curve at half-maximal effect)
# Outline: (§1)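 Myeloma cell lines, 500 cells per well, exposed to MIPE 4.0 library compounds for 48 h at 37C, 5% CO2. Viability from ATP by CellTiter-Glo luminescence; normalised to DMSO (100%) and media-only (0%) wells.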
# [3] = Quantitative High-Throughput drug screen in 47 multiple myeloma cell lines against the NCATS MIPE library collection: ARP1_JJKsccF8 cell viability assay (AID 1918928; also: nearly all actives have a fitted effect of over 40% in size; also: potency is read from the fitted curve at half-maximal effect)
# Outline: (§2)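 500 cells/well; MIPE 4.0 library pinned in; 48 h, 37 °C, 5% CO2; CellTiter-Glo ATP luminescence. Controls: DMSO = 100% viability, medium only = 0%.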
# [4] = Quantitative High-Throughput drug screen in 47 multiple myeloma cell lines against the NCATS MIPE library collection: Karpas417_ECACC cell viability assay (AID 1918961); conditions: Karpas417 myeloma viability, CellTiter-Glo ATP luminescence, 48 h; viability (% of DMSO): at 45.8 µM (top of the series) unless noted
# Outline: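 Inhibition of cell viability is measured here. Each line was plated at 500 cells per well, treated with MIPE 4.0 drugs, kept 48 hours at 37C, then assayed for ATP content by CellTiter-Glo luminescence.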
# [5] = Quantitative High-Throughput drug screen in 47 multiple myeloma cell lines against the NCATS MIPE library collection: JIM3_ECACC cell viability assay (AID 1918963; also: nearly all actives have a fitted effect of over 35% in size; also: potency is read from the fitted curve at half-maximal effect)
# Outline: (§3)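 Approved and investigational drugs from MIPE 4.0 were added by pin tool to 500 cells per well. After 48 hours at 37C, ATP-based CellTiter-Glo luminescence indicated remaining viability.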
# [6] = target: Phospholipid hydroperoxide glutathione peroxidase GPX4 (Homo sapiens) (UniProt P36969); experiment: Primary qHTS Assay for Inhibitors of Recombinant Selenoprotein Glutathione Peroxidase 4 (GPX4) (AID 1845192); also: nearly all actives have a fitted effect of over 65% in size
# Chain of Phospholipid hydroperoxide glutathione peroxidase GPX4 (Homo sapiens) (P36969 whole entry, looked up): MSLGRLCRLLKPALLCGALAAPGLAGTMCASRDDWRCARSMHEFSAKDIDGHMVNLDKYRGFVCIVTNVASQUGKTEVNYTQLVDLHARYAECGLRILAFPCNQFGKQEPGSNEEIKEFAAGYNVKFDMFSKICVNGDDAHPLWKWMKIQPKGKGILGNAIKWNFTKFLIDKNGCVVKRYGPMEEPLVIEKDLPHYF
# Outline: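 NADPH consumption followed by fluorescence at 340/450 nm, t=0 and after 15 min at room temperature. Reaction started with cumene hydroperoxide (0.5 mM final) after 30 min compound–GPX4 preincubation; final 200 nM GPX4, 100 nM GR, 1 mM GSH, 0.5 mM NADPH.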
# [7] = Quantitative High-Throughput drug screen in 47 multiple myeloma cell lines against the NCATS MIPE library collection: EJM_DSMZ cell viability assay (AID 1918926; also: nearly all actives have a fitted effect of over 30% in size; also: potency is read from the fitted curve at half-maximal effect)
# Outline: as §1
# [8] = Quantitative High-Throughput drug screen in 47 multiple myeloma cell lines against the NCATS MIPE library collection: AMO1_DSMZ cell viability assay (AID 1918927; also: nearly all actives have a fitted effect of over 30% in size; also: potency is read from the fitted curve at half-maximal effect)
# Outline: as §1
# [9] = Quantitative High-Throughput drug screen in 47 multiple myeloma cell lines against the NCATS MIPE library collection: ARD_JJKsccE7 cell viability assay (AID 1918929; also: potency is read from the fitted curve at half-maximal effect)
# Outline: as §1
# [10] = Quantitative High-Throughput drug screen in 47 multiple myeloma cell lines against the NCATS MIPE library collection: FR4_PLB cell viability assay (AID 1918924; also: nearly all actives have a fitted effect of over 35% in size; also: potency is read from the fitted curve at half-maximal effect)
# Outline: as §3
# [11] = Quantitative High-Throughput drug screen in 47 multiple myeloma cell lines against the NCATS MIPE library collection: Karpas620_DSMZ cell viability assay (AID 1918959); also: nearly all actives have a fitted effect of over 30% in size; also: potency is read from the fitted curve at half-maximal effect
# Outline: as §3
# [12] = Quantitative High-Throughput drug screen in 47 multiple myeloma cell lines against the NCATS MIPE library collection: KMM1_JCRB cell viability assay (AID 1918960); also: nearly all actives have a fitted effect of over 30% in size; also: potency is read from the fitted curve at half-maximal effect
# Outline: as §2
# [13] = Quantitative High-Throughput drug screen in 47 multiple myeloma cell lines against the NCATS MIPE library collection: KHM11_PLB cell viability assay (AID 1918962); also: nearly all actives have a fitted effect of over 35% in size; also: potency is read from the fitted curve at half-maximal effect
# Outline: as §3
# [14] = target: Luciferin 4-monooxygenase (Photinus pyralis) (UniProt P08659); experiment: Primary firefly luciferase (FLuc) qHTS assay for identification of artifact compounds. (AID 1845220); also: nearly all actives have a fitted effect of over 60% in size
# Outline: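 Compounds sat 15 min at room temperature with 10 uM luciferin and 10 uM ATP (pH 7.6 Tris acetate). Firefly luciferase (10 nM final) was then added, and luminescence was read 5 min later. Data normalized to no-enzyme and DMSO controls were Hill-fitted.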
# [15] = Primary fluorescence-based thiol-reactive (MSTI) qHTS assay for identification of artifact compounds. (AID 1845221); also: nearly all actives have a fitted effect of over 65% in size; also: potency is read from the fitted curve at half-maximal effect
# Outline: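 MSTI probe at 4 uM final in 2% DMSO/PBS pH 7.4; compounds, 1 h at room temperature in dark. Fluorescence Ex/Em 525/598 nm, normalised to Acetyl-MSTI and MSTI, fitted to 4-parameter Hill.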
# [16] = test system: Nanoluciferase (engineered Oplophorus gracilirostris luciferase); experiment: Primary Nanoluciferase (NLuc) qHTS assay for identification of artifact compounds. (AID 1845222)
# Outline: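 Luminescence from secreted NLuc (filtered, 1:55-diluted S16 cell medium) read 5 min after Nano-Glo substrate; compounds preincubated 15 min, RT. Hill fits of inhibition normalized to DMSO and no-enzyme.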
# [17] = Primary redox qHTS assay for identification of artifact compounds. (AID 1845223)
# Outline: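 Redox-cycling detection via DTT (250 uM final) oxidation coupled to Amplex Red (25 uM)/HRP (250 mU/mL) in HBSS. 15 min preincubation plus 30 min after DTT, room temperature. Ex/Em 525/598 nm; 4-parameter Hill fit against DMSO and 10 uM DA3003.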
compound,measurement,setting,value
Cc1cc([C@@H](C)Nc2ccccc2C(=O)O)c2nc(N3CCOCC3)cc(=O)n2c1,Potency,[1],inactive
same,Potency,[2],2.7 µM (active)
same,Potency,[3],0.481 µM (active)
same,viability (% of DMSO),[4],5.47% [at 92.2 µM] (active)
same,Potency,[5],13.6 µM (active)
CCC(=O)N[C@H]1CC[C@H](C(=O)N(C)c2ccc(-c3nc4ccccc4o3)cc2)C1,Potency,[6],inactive
same,Potency,[2],8.33 µM (active)
same,Potency,[7],16.6 µM (active)
same,Potency,[8],11.8 µM (active)
same,Potency,[9],11.8 µM (active)
same,Potency,[5],8.33 µM (active)
N#Cc1ccc(C(c2ccc(C#N)cc2)n2cncn2)cc1,Potency,[6],inactive
same,Potency,[10],14.8 µM (active)
same,Potency,[7],inactive
same,Potency,[9],6.62 µM (active)
same,Potency,[11],18.7 µM (active)
O=C(O)COCCN1CCN(C(c2ccccc2)c2ccc(Cl)cc2)CC1 (stereo not drawn),Potency,[1],inactive
same,Potency,[10],inactive
same,Potency,[9],inactive
same,Potency,[11],inactive
same,Potency,[12],inactive
same,Potency,[13],7.43 µM (active)
COc1cccc2cc(-c3nc(C4CCC(C(=O)O)CC4)n4ncnc(N)c34)[nH]c12 (stereo not drawn),Potency,[6],inactive
same,Potency,[14],inactive
same,Potency,[15],26.7 µM (active)
same,outcome,[16],inactive
same,Potency,[10],0.187 µM (active)
same,Potency,[2],0.469 µM (active)
same,Potency,[7],0.187 µM (active)
same,Potency,[3],0.662 µM (active)
same,Potency,[11],0.59 µM (active)
same,Potency,[13],0.118 µM (active)
Cc1[nH]c(=O)c(C#N)cc1-c1ccncc1,Potency,[6],inactive
same,Potency,[2],7.43 µM (active)
same,Potency,[7],inactive
same,Potency,[8],23.5 µM (active)
same,Potency,[11],inactive
same,Potency,[13],inactive
same,Potency,[5],18.7 µM (active)
CN[C@@H](C)C(=O)N[C@H]1CCCC[C@H]2CC[C@@H](C(=O)N[C@@H](c3ccccc3)c3cn(CCCCc4ccc(CCCCn5cc([C@@H](NC(=O)[C@@H]6CC[C@@H]7CCCC[C@H](NC(=O)[C@H](C)NC)C(=O)N76)c6ccccc6)nn5)cc4)nn3)N2C1=O,Potency,[1],inactive
same,Potency,[2],3.72 µM (active)
same,Potency,[7],5.26 µM (active)
same,Potency,[11],14.8 µM (active)
same,Potency,[13],5.26 µM (active)
COc1cc2nccc(Oc3ccc(NC(=O)NC4CC4)c(Cl)c3)c2cc1C(N)=O,Potency,[6],inactive
same,Potency,[14],inactive
same,Potency,[15],inactive
same,outcome,[16],inactive
same,outcome,[17],inactive
same,Potency,[10],23.5 µM (active)
same,Potency,[2],13.2 µM (active)
same,Potency,[7],2.09 µM (active)
same,Potency,[3],14.8 µM (active)
same,Potency,[11],inactive
same,Potency,[12],3.72 µM (active)
same,Potency,[4],inactive
same,Potency,[5],13.2 µM (active)
CCCc1nc2c(C)cc(-c3nc4ccccc4n3C)cc2n1Cc1ccc(-c2ccccc2C(=O)O)cc1,Potency,[1],inactive
same,Potency,[2],inactive
same,Potency,[7],inactive
same,Potency,[8],inactive
same,Potency,[3],inactive
same,Potency,[9],inactive
same,Potency,[11],inactive
same,Potency,[12],inactive
same,Potency,[13],inactive
same,Potency,[5],inactive
CCOc1cc(C(=O)Nc2ccc(Cl)c(-c3nc4ccccc4[nH]3)c2)cc(OCC)c1OCC,Potency,[6],inactive
same,Potency,[14],inactive
same,Potency,[15],inactive
same,outcome,[16],inactive
same,outcome,[17],inactive
same,Potency,[2],18.7 µM (active)
same,Potency,[7],13.2 µM (active)
same,Potency,[13],1.18 µM (active)
Cc1cc(SCc2sc(-c3ccc(C(F)(F)F)cc3)nc2C)ccc1OCC(=O)O,Potency,[6],inactive
same,Potency,[15],inactive
same,outcome,[16],inactive
same,outcome,[17],inactive
same,Potency,[10],inactive
same,Potency,[7],inactive
same,Potency,[9],inactive
same,Potency,[11],inactive
same,Potency,[12],inactive
same,Potency,[5],18.7 µM (active)
NC(=O)c1ccc(-c2nc(-c3ccc4c(c3)OCCO4)c(-c3ccccn3)[nH]2)cc1,Potency,[6],inactive
same,Potency,[7],inactive
same,Potency,[3],4.18 µM (active)
same,Potency,[5],inactive
Cc1cnc(Nc2ccc(OCCN3CCCC3)cc2)nc1Nc1cccc(S(=O)(=O)NC(C)(C)C)c1,Potency,[6],inactive
same,Potency,[14],inactive
same,outcome,[16],inactive
same,Potency,[10],inactive
same,Potency,[8],0.418 µM (active)
same,Potency,[5],inactive
C[C@@H]1CN(Cc2ccc(F)cc2)[C@@H](C)CN1C(=O)c1cc2c(C(=O)C(=O)N(C)C)cn(C)c2cc1Cl,Potency,[6],inactive
same,Potency,[14],inactive
same,Potency,[15],inactive
same,outcome,[16],inactive
same,outcome,[17],inactive
same,Potency,[2],9.35 µM (active)
same,Potency,[8],29.6 µM (active)
same,Potency,[5],13.2 µM (active)
O=C(O)[C@@H](c1ccc(OCc2ccc3ccccc3n2)cc1)C1CCCC1,Potency,[6],inactive
same,Potency,[10],inactive
same,Potency,[8],inactive
same,Potency,[3],inactive
same,Potency,[12],inactive
same,Potency,[13],inactive
same,Potency,[5],inactive
CC(C)(C)OC(=O)CN(Cc1ccc(Cl)cc1)Cc1ccc([N+](=O)[O-])s1,Potency,[6],inactive
same,Potency,[10],inactive
same,Potency,[7],inactive
same,Potency,[9],inactive
same,Potency,[11],inactive
same,Potency,[12],inactive
same,Potency,[13],inactive
same,Potency,[5],16.6 µM (active)
NCCc1ccc(O)c(O)c1,Potency,[1],inactive
same,Potency,[13],inactive
same,Potency,[5],18.7 µM (active)
N=c1nc(N2CCCCC2)cc(N)n1O,Potency,[6],inactive
same,Potency,[10],inactive
same,Potency,[7],inactive
same,Potency,[8],inactive
same,Potency,[11],inactive
same,Potency,[12],inactive
same,Potency,[5],inactive
NC(=O)C1CCCc2c1[nH]c1ccc(Cl)cc21 (stereo not drawn),Potency,[6],inactive
same,Potency,[10],inactive
same,Potency,[7],inactive
same,Potency,[8],14.8 µM (active)
same,Potency,[13],14.8 µM (active)
same,Potency,[5],inactive
CS(=O)(=O)Oc1ccc2c(NC(N)=O)c(C(=O)c3ccc(Cl)cc3Cl)oc2c1,Potency,[6],inactive
same,Potency,[10],inactive
same,Potency,[2],14.8 µM (active)
same,Potency,[7],inactive
same,Potency,[8],9.35 µM (active)
Clc1cccc(Cl)c1NC1=NCCN1,Potency,[1],inactive
same,Potency,[2],inactive
same,Potency,[7],inactive
same,Potency,[8],inactive
same,Potency,[11],inactive
same,Potency,[12],inactive
same,Potency,[13],inactive
same,Potency,[5],inactive
OC(CN1CCC(Cc2ccc(F)cc2)CC1)c1ccc(Cl)cc1 (stereo not drawn),Potency,[6],inactive
same,Potency,[10],inactive
same,Potency,[2],inactive
same,Potency,[8],inactive
same,Potency,[9],inactive
same,Potency,[11],inactive
same,Potency,[12],inactive
same,Potency,[5],inactive
CC(C[N+](C)(C)C)OC(N)=O (stereo not drawn),Potency,[6],inactive
same,Potency,[2],inactive
same,Potency,[7],inactive
same,Potency,[8],inactive
same,Potency,[12],inactive
same,Potency,[13],inactive
same,Potency,[5],0.0083 µM (active)
CCC(C)n1ncn(-c2ccc(N3CCN(c4ccc(OC[C@H]5CO[C@](Cn6cncn6)(c6ccc(Cl)cc6Cl)O5)cc4)CC3)cc2)c1=O (stereo partly drawn),Potency,[14],inactive
same,Potency,[15],inactive
same,outcome,[16],inactive
same,outcome,[17],inactive
same,Potency,[2],inactive
same,Potency,[7],2.96 µM (active)
same,Potency,[11],inactive
same,Potency,[13],inactive
same,Potency,[5],inactive
COc1ccc(-c2ccc3c(N4CCOC[C@H]4C)nc(N4CCOC[C@H]4C)nc3n2)cc1CO,Potency,[10],0.0235 µM (active)
Cc1c(CN2CCN(C(=O)C(C)C)CC2)sc2c(N3CCOCC3)nc(-c3cnc(N)nc3)nc12,Potency,[10],0.0833 µM (active)
same,Potency,[2],0.0469 µM (active)
same,Potency,[7],0.833 µM (active)
same,Potency,[3],0.0235 µM (active)
same,Potency,[12],0.059 µM (active)
same,Potency,[13],0.132 µM (active)
same,Potency,[5],0.418 µM (active)
CC(C)OC(=O)C1=CN(C(=O)c2ccc(F)c(F)c2)CC(C)(C)c2c1[nH]c1ccccc21,Potency,[14],inactive
same,outcome,[16],inactive
same,outcome,[17],inactive
same,Potency,[10],inactive
same,Potency,[2],inactive
same,Potency,[7],inactive
same,Potency,[3],inactive
same,Potency,[9],inactive
same,Potency,[12],inactive
